Compound activity deposited in PubChem BioAssay by several laboratories.
eIF4H FP inh = inhibitors of RNA binding by human eIF4H; inhibition, % at 35 µM; Q15056; 0.94% of 290,000 active; eIF4H fluorescence polarization binding assay;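 also: calls also rest on retests at 20 µM and on dose response follow-up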
PABP1 MLLE inh = blocks PAM2 peptide binding to the PABP1 MLLE domain; 0.36% of 360,000 active; inhibition, % at 20 µM; P11940; GST-MLLE / FITC-PAM2 fluorescence polarization; in the data active = inhibition above about 35%, passing the limit was not always enough;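 also: plate controls were DMSO wells with GST-MLLE for no effect and wells lacking GST-MLLE protein for full effect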
MEX-5 binding = C. elegans MEX-5 TCR-2 RNA binding activity; MEX-5/FITC-TCR2 RNA binding, fluorescence polarization; hits give low values; 0.38% of 300,000 active; AID 1832; activity score (negative = inhibition of binding), % at 10 µM; Q9XUB2;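 active = inhibition past about -25% in most replicates, and total fluorescence under double the plate's negative control median, limit read from the data; inconclusive = replicates evenly split on the limit, or fluorescence at least double controls; inactive = too little inhibition in most replicates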;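 also: 0% = DMSO and -100% = 5 µM competing unlabeled TCR2 RNA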
Target sequence (Q9XUB2 whole entry, looked up): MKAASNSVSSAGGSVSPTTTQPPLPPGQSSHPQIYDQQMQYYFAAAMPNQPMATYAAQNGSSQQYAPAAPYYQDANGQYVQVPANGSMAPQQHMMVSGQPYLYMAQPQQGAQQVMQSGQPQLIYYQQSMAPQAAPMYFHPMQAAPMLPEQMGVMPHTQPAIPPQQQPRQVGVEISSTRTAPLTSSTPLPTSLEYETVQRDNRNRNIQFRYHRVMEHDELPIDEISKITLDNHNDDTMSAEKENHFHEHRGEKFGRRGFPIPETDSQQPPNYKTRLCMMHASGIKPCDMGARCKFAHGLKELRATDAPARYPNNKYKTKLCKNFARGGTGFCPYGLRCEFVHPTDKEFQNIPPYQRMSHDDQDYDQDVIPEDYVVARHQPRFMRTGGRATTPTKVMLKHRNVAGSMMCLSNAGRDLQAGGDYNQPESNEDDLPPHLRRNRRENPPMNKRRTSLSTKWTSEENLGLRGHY
EBV gp42 block = blocks Epstein-Barr virus glycoprotein 42 binding. AID 1085. 0.42% of 220,000 active. inhibition, % (tested at 21.74 µM). Fluorescence polarization binding assay, mP read-out; in the data active = inhibition above about 50%
PABP polyA inh = PABP-poly(A) binding inhibition. PABP-poly(A) RNA binding, fluorescence polarization. calls only at 35 µM. 1% of 290,000 active. AID 2014;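 also: calls also rest on retests at 20 µM and on dose response follow-up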
An asterisk follows results filed as active; i = inactive; ? = inconclusive; . = no result given; + = active, no number; ! = not active in a repeat. This is a sample that favours compounds with a hit; in the whole collection about 1.8% have one here. Unless noted, no rule for the calls is given here.

SMILES | eIF4H FP inh | PABP1 MLLE inh | MEX-5 binding | EBV gp42 block | PABP polyA inh
Cc1cccc(-c2nc(=S)c3c(o2)CCCC3)c1 | -7 | 45* | 3 | -1 | i
O=C(COC(=O)CCC(NC(=O)OCc1ccccc1)C(=O)OCC(=O)Nc1ccccc1)Nc1ccccc1 (stereo not drawn) | -1 | -4 | -1 | -22 | +
Cc1cccn2c(=O)c3cc(S(=O)(=O)c4ccccc4)c(=N)n(CC4CCCO4)c3nc12 (stereo not drawn) | -3 | . | -39* | -1 | i
CCOC(=O)C1=C(C)NC(=O)NC1c1ccco1 (stereo not drawn) | 29 | -2 | . | -9 | i
c1cncc(-c2nc3cc(Cc4ccc5oc(-c6cccnc6)nc5c4)ccc3o2)c1 | 3 | . | . | . | i
NS(=O)(=O)c1ccc(NC(=S)NC(=O)c2cccs2)cc1 | -6 | 31 | -3 | -12 | i
CCn1cc(/C=C(\NC(=O)c2ccccc2)C(=O)NCCN2CCOCC2)c2ccccc21 | . | -5 | . | . | .
CC12CCC=CC1=C(C=O)C1C2CCC2(C)C(O)CCC12 (stereo not drawn) | . | 11 | . | . | .
O=C(CNC(=O)C12CC3CC(CC(C3)C1)C2)NC1=NCCS1 | -5 | 45* | -6 | -12 | i
CCOc1ccc(S(=O)(=O)N(C)CC(=O)NCc2ccccn2)cc1 | 3 | -8 | 1 | . | i
Nc1nonc1-c1nc2ccccc2n1CC(=O)O | 7 | -7 | -2 | -1 | i
CC(=O)Nc1ccc(SC[C@H](Cc2ccccc2)N2CC[C@@H](O)CCC2=O)cc1 | . | 41* | . | . | .
COc1ccc(-n2cccc2/C=C2/NC(=O)N(c3cccc(Cl)c3)C2=O)cc1 | -1 | -145 | -1 | -81 | i
Cc1ccccc1-c1csc(C(O)c2ccc(F)c(F)c2)n1 (stereo not drawn) | . | -6 | . | . | .
CCNC(=O)C1(C)CCCN(Cc2noc(-c3c(C)noc3C)n2)C1 (stereo not drawn) | . | -8 | . | . | .
CC(C)(C)NC(=O)C(c1cccs1)N(CC1CCCO1)C(=O)c1ccc(-c2ccccc2)[nH]1 (stereo not drawn) | + | 1 | 2 | -5 | i
C=CCn1c(Cc2ccccc2)n[nH]c1=S | 2 | -21 | -1 | -20 | i
Cc1ccc([C@H]2N[C@]3(CCCN(Cc4ccc(Br)cc4)C3=O)[C@H]3C(=O)N(Cc4ccccc4)C(=O)[C@@H]23)cc1 | . | -5 | . | . | .
NCCCCc1cn(CC(=O)N2CCNCC2)nn1 | 7 | 6 | 0 | -7 | +
O=C(OCCN1C(=O)c2cccc3c(N4CCOCC4)ccc(c23)C1=O)c1ccc(Cl)cc1Cl | ? | -24 | ? | 144* | i
S=c1[nH]nc(-c2ccncc2)n1/N=C/C=C/c1ccco1 | 96* | -1 | -2 | -5 | +
CN1CC=C2C(C#N)=C(N)C(C#N)(C#N)C(CCc3ccccc3)C2C1 (stereo not drawn) | ? | 82 | . | 29 | i
CCOC(=O)c1c(NC(=O)COC(=O)c2ccc(Cl)nc2)sc(C)c1C | . | 14 | . | . | .
CCC(=O)OC1(C)C(=O)C=C2C=C(c3ccsc3)OC=C2C1=O (stereo not drawn) | 93* | -28 | -7 | 1 | +
Cc1cc(C)cc(NC(=S)Nc2ccc(Cl)c(Cl)c2)c1 | -3 | 43* | -1 | 3 | i
SMILES | eIF4H FP inh | PABP1 MLLE inh | MEX-5 binding | EBV gp42 block | PABP polyA inh
CCCCC1=CC2=CC(=O)C(C)(OC(=O)CC)C(=O)C2=CN1Cc1ccco1 (stereo not drawn) | 70* | 6 | -9 | 11 | +
COC(=O)CSc1[nH]c2ccc(Br)cc2c1[N+](=O)[O-] | -3 | 35 | -1 | -3 | i
CCCCn1nnnc1C(c1ccccc1)N1CCN(C/C=C/c2ccccc2)CC1 (stereo not drawn) | . | 10 | . | . | .
O=C(CCS(=O)(=O)c1ccc(Br)cc1)NCCc1ccccc1 | 82 | 2 | 2 | . | i
COc1cccc(C2=CC(c3ccc(C)cc3)n3ncnc3N2)c1 (stereo not drawn) | 25 | . | 4 | 22 | i
Cc1ccc(CSCCNS(=O)(=O)c2ccccc2)cc1 | 50* | 8 | 0 | 15 | +
Cc1ccc(S(=O)(=O)CCC(=O)OCC(=O)N(C)c2ccccc2)cc1 | . | -8 | . | . | .
C=CCOc1ccc(C2OC34CCCCC3C(C#N)(C#N)C2(C#N)C(=N)O4)cc1 (stereo not drawn) | 84* | 81 | -45* | -10 | +
C=CCn1c(O)c(CN2CCN(Cc3ccccc3)CC2)c(C)c(C#N)c1=O | 126* | 64 | -5 | -12 | i
O=c1[nH]c(/C=C/c2ccc(Br)cc2)nc2ccccc12 | 4 | 13 | 2 | . | i
